Screens as filed in PubChem.
RAD54 branch = RAD54 (human) branch migration inhibition | Q92698 | RAD54 Holliday junction branch migration, FAM/BHQ fluorescence | inhibition, % at 10.4 µM | 360,000 tested, 0.14% active | AID 602329;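 active = mean normalized replicate activity at least 40 and at least half of replicates scoring 40 or more; inconclusive = only one of the two criteria met; inactive = mean below 40 and under half of replicates reaching 40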;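 note: inhibitors cause a drop in the FAM fluorescence signal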
GSIS activator = primary screen for activators of insulin secretion dependent on glucose, INS-1E cells, GLuc reporter luminescence. INS-1E GLuc reporter insulin secretion, 2-3 h. activation, % at 16.6 µM. 370,000 tested, 0.61% active. AID 743287;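 active = lowest replicate activation of at least 40%, so every replicate reaches that level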
RAD52 inh = blocks human RAD52 DNA annealing; inhibition, % at 18.7 µM; AID 651710; 360,000 tested, 0.46% active; recombinant RAD52 DNA annealing, FRET fluorescence;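 active = every replicate showing at least 50% inhibition; inconclusive = mean inhibition at least 50% but not in every replicate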
Target sequence (P43351 whole entry, looked up): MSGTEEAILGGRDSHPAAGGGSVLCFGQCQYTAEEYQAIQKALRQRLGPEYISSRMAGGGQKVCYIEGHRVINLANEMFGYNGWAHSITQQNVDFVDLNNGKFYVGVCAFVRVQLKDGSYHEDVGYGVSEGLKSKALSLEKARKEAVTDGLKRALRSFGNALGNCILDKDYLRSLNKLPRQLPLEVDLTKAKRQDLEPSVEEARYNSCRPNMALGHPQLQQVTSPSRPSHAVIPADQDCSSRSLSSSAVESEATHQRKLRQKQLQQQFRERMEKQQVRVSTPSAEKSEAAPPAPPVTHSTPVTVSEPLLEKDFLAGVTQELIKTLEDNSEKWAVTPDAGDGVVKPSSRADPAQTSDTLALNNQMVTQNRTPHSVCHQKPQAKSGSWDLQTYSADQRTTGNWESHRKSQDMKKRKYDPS
CFTR F508del cor = correctors of CFTR F508del function in bronchial epithelial cells; CFBE cells, YFP halide quenching; stimulated with forskolin plus potentiator P3; % fluorescence drop versus neutral controls; activity (quench increase), % at 7.58 µM; 350,000 tested, 0.36% active;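 active = mean added fluorescence quench of at least 8% versus neutral control, with both replicates also reaching 8%; inconclusive = only one of the mean or replicate conditions met; inactive = mean below 8% and not both replicates reaching 8%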;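 note: cells transiently co-express mutant CFTR-F508del with the halide-sensitive YFP; corrector assay measuring rescue of mutant channel to the surface after 24 h compound exposure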
EWS-Fli block = inhibitors of EWS/Fli oncoprotein transcriptional activity. A673 NR0B1-luciferase reporter, viability-normalised. AID 651661. inhibition, % at 12.6 µM. 350,000 tested, 0.67% active;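 active = mean inhibition of at least 50% after viability correction, with every replicate also passing that limit; inconclusive = mean reaches 50% but only one of two replicates passes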;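 note: firefly luciferase signal divided by Alamar Blue viability fluorescence both relative to DMSO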
LGR2 antag = Drosophila LGR2 receptor signaling inhibition; 380,000 tested, 0.35% active; HEK293 LGR2, CRE-luciferase, bursicon-stimulated, 4 h; inhibition, % at 9.99 µM; AID 720647;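 active = drop in luminescence signal, shown as inhibition above about 50% in the replicate tests, limit read from the data, passing the limit was not always enough; inconclusive = probably only some replicates passing the limit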;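 note: agonist challenge used bursicon conditioned medium at about half maximal strength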
DNA binding = binds DNA, flagging false Rad54 inhibitor hits; shares compounds with RAD54 branch; Acridine orange-DNA displacement, fluorescence polarization, 20 min; AC50, µM (highest dose often 35 µM); 460 tested, 8% active; AID 651673;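 active = signal drop giving an AC50 within twice the top valid tested concentration of each sample, actives reach about 35 µM in these data; inactive = activity opposite to expected, plus the rest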;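 note: polarization loss reports compound binding to salmon sperm DNA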
A number is an active result. Sampled rows, rich in hits. Any-hit rate of the full collection: about 1.8%.

CN(C)CCNC(=O)c1cc2c(=O)n(C)c3ccccc3c2n1C was read as RAD54 branch 78, GSIS activator inactive, RAD52 inh inactive, CFTR F508del cor inactive, EWS-Fli block inactive, LGR2 antag inactive and DNA binding inactive.
`Cc1cc(C)n(-c2nc(NCCN(C)C)c3c4c(sc3n2)COC(C)(C)C4)n1` gave RAD54 branch inconclusive, GSIS activator inactive, RAD52 inh inactive, CFTR F508del cor inactive, EWS-Fli block inactive, LGR2 antag inactive and DNA binding inactive.
O=C(Cn1ncc(Cl)c(Cl)c1=O)NCC1CCCCC1 was read as RAD54 branch inactive, RAD52 inh inactive and EWS-Fli block inconclusive.
Screening CCN(CC)CCCNC(=O)c1cc2c(=O)n(C)c3ccccc3c2n1C returned RAD54 branch 72, GSIS activator inactive, RAD52 inh inactive, CFTR F508del cor inactive, EWS-Fli block inactive, LGR2 antag inactive and DNA binding inactive.
O=C(Nc1nc2ccc(Cl)cc2s1)c1ccco1 was read as RAD54 branch inactive.
Cc1ccc(-c2nc(NCCN3CCOCC3)c3ccccc3n2)cc1 was read as RAD54 branch inconclusive and DNA binding inactive.
Screening CCOc1nc(-c2ccccc2)ccc1-c1noc(-c2cccnc2)n1 returned RAD54 branch inactive, GSIS activator inactive, RAD52 inh inactive, CFTR F508del cor inactive, EWS-Fli block inactive and LGR2 antag inactive.
For CC(=O)Oc1c(Cl)cc(Cl)cc1/C=C/c1ccc2ccccc2n1 the results were RAD54 branch inactive.
CCN=c1sc(C(=O)OC)cc(=O)n1CC was read as RAD54 branch inactive.
CCCNC(=O)c1cc(-c2ccc3c(c2)OCO3)on1 was read as RAD54 branch inactive, GSIS activator inactive, RAD52 inh inactive, CFTR F508del cor inactive, EWS-Fli block inactive and LGR2 antag inactive.
For CCNC(=S)Nc1ccc(Cl)cc1 the results were RAD54 branch inactive, RAD52 inh inactive and EWS-Fli block inactive.
For Cc1ccc(-n2c(C)c3c(C)nnc(C)c3c2C)cc1N the results were RAD54 branch inactive, GSIS activator inactive, RAD52 inh inactive, CFTR F508del cor inactive, EWS-Fli block inactive and LGR2 antag inactive.
`C[C@H](CO)N1C[C@H](C)[C@H](CN(C)C)Oc2cc(C#Cc3ccc(F)cc3)ccc2S1(=O)=O` gave GSIS activator inactive, EWS-Fli block inactive and LGR2 antag inactive.
Cc1nc2ccccc2c2oc(C(=O)NCCN3CCCCC3C)cc12 (stereo not drawn) was read as RAD54 branch 52, RAD52 inh inactive, CFTR F508del cor inactive, EWS-Fli block inactive and DNA binding inactive.
`COC(=O)Nc1nnc(COc2ccccc2)s1` gave RAD54 branch inconclusive, GSIS activator inactive, RAD52 inh inactive, CFTR F508del cor inactive, EWS-Fli block inactive, LGR2 antag inactive and DNA binding inactive.
CN(Cc1ccccc1)S(=O)(=O)c1ccc(OCC(=O)NCc2ccncc2)cc1 was read as RAD54 branch inactive, GSIS activator inactive, RAD52 inh inactive, CFTR F508del cor inactive, EWS-Fli block inactive and LGR2 antag inactive.
For CCN(CC)CCn1c2ccc(F)cc2c2nc(C)sc21 the results were RAD54 branch inconclusive and DNA binding inactive.
`O=C(Nc1ccccc1)c1cccc(S(=O)(=O)Oc2ccc([N+](=O)[O-])cc2)c1` gave GSIS activator inactive, RAD52 inh inactive, CFTR F508del cor inactive, EWS-Fli block inactive and LGR2 antag inactive.
For COc1cccc(C(=O)Nc2nc3ccccc3s2)c1 the results were RAD54 branch inactive, GSIS activator inactive, RAD52 inh inactive, CFTR F508del cor inactive, EWS-Fli block inactive and LGR2 antag inactive.
`COc1ccc2nc(C)cc(Nc3ccc(C)cc3)c2c1` gave RAD54 branch 57, GSIS activator inactive, RAD52 inh inactive, CFTR F508del cor inactive, EWS-Fli block inactive, LGR2 antag inactive and DNA binding inactive.
Screening CCN(CC)CCNC(=O)c1cc2c(=O)n(C)c3ccccc3c2n1C returned RAD54 branch 61, GSIS activator inactive, RAD52 inh inactive, CFTR F508del cor inactive, EWS-Fli block inactive, LGR2 antag inactive and DNA binding inactive.
Screening Cc1nc2ccccc2c2oc(C(=O)N3CCC(N4CCCCC4)CC3)cc12 returned RAD54 branch 67 and DNA binding inactive.
CCCN(CCC)CCCNC(=O)c1cc2c(=O)n(C)c3ccccc3c2n1C was read as RAD54 branch inconclusive, GSIS activator inactive, RAD52 inh inactive, CFTR F508del cor inactive, EWS-Fli block inactive, LGR2 antag inactive and DNA binding inactive.
For COc1ccc2nc(C)cc(Nc3ccc(N4CCOCC4)cc3)c2c1 the results were RAD54 branch inconclusive and DNA binding inactive.
O=C1C(c2ccc(F)cc2)N(C2CCCCC2)C(=O)CN1C1CCCC1 (stereo not drawn) was read as RAD54 branch inconclusive, GSIS activator inactive, LGR2 antag inactive and DNA binding inactive.
Screening Oc1ccc(CCNc2c3ccccc3nc3ccccc23)cc1O returned RAD54 branch 116, GSIS activator inactive, RAD52 inh 106, CFTR F508del cor inactive, EWS-Fli block 70, LGR2 antag inactive and DNA binding 25µM.
CCOC(=O)N/N=C/c1c(C)nn(-c2ccccc2Cl)c1Cl was read as GSIS activator inactive and LGR2 antag inactive.
Screening COc1ccc(/C=N/OCC(=O)N=Nc2c(O)[nH]c3ccc(Br)cc23)cc1 returned GSIS activator inactive, RAD52 inh inactive, EWS-Fli block inactive and LGR2 antag inactive.
`CN(C)CC(=O)N[C@H]1C[C@@H]2O[C@@H](CO)CC[C@@H]2O[C@@H]1CCc1ccc(-c2ccc(F)cc2)cc1` gave RAD52 inh inactive, CFTR F508del cor inactive and EWS-Fli block inactive.
For CCOc1ccc(NC(=O)CCN2CCN(c3ccccc3)CC2)cc1 the results were RAD54 branch inactive.
For CCOc1ccc(NC(=O)c2ccc(NC(=O)c3ccccc3Br)cc2)cc1 the results were RAD54 branch inactive, GSIS activator inactive, RAD52 inh inactive, CFTR F508del cor inactive, EWS-Fli block inactive and LGR2 antag inactive.
`Cc1ccc(Nc2cc(C)nc3c(C)cccc23)cc1` gave RAD54 branch inconclusive, GSIS activator inactive, RAD52 inh inactive, CFTR F508del cor inactive, EWS-Fli block inactive, LGR2 antag inactive and DNA binding inactive.
Screening S=C(Nc1ccccc1)Nc1ccccn1 returned RAD54 branch inactive, GSIS activator inactive, RAD52 inh inactive, CFTR F508del cor inactive, EWS-Fli block inactive and LGR2 antag inactive.
Screening OC1CCCN(Cc2c3ccccc3cc3ccccc23)C1 (stereo not drawn) returned RAD54 branch 93 and DNA binding inactive.
